Data reported in the supplement of paper PMC10849652.
Targets with a hit are over-represented here; the source holds about 7,900 in all. About 0.6% of all pairs of compound and target were hits.

Legend:
Assay in all cases: log2 fold change, soluble protein after heating vs DMSO (PISA); higher = thermal stabilisation; K562 cells, 10 uM, 30 min; active = over 0.2 and 3.5 SD of the protein, either way, in both replicates (recomputed)
[1] = compound: CC1=C(C=C(C=C1)NC(=O)C2=CC(=CC=C2)C(C)(C)C#N)NC3=CC4=C(C=C3)N=CN(C4=O)C
Summary of the method: (§1)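 For each measurement, 10 μM compound was applied for 30 min to K562 cells at 2×10^6 cells/mL. Aliquots were heated for 3 min across 48°C-58°C, pooled, and extracted in PBS with 0.5% NP-40 at 4°C; the supernatant after 21,000xg for 90 min was soluble protein. This was quantified by TMTpro 16plex LC-MS/MS with channel sums equalised, and thermal stability was reported relative to control samples from duplicates, on a log2 fold-change scale.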

[2] = compound: CC1=C(C=C(C=C1)NC(=O)C2=CC(=CC=C2)N(C)C)NC(=O)C3=CC=C(C=C3)O
Summary of the method: as §1

[3] = compound: CC1=CC=C(C=C1)SC2=C3C=C(SC3=CN=C2)C(=O)N
Summary of the method: as §1

[4] = compound: CC1=NC(=CC=C1)C2=C(N=C(N2)C(C)(C)C)C3=CC4=NC=CN=C4C=C3
Summary of the method: as §1

Nexturastat A = compound: CCCCN(Cc1ccc(C(=O)NO)cc1)C(=O)Nc1ccccc1 [Nexturastat A]
Summary of the method: as §1

vemurafenib = compound: CCCS(=O)(=O)Nc1ccc(F)c(C(=O)c2c[nH]c3ncc(-c4ccc(Cl)cc4)cc23)c1F [vemurafenib]
Summary of the method: as §1

[5] = compound: CCCS(=O)(=O)Nc1ccc(F)c(C(=O)c2c[nH]c3ncc(Cl)cc23)c1F
Summary of the method: as §1

[6] = compound: CCCc1cc(C)[nH]c(=O)c1CNC(=O)c1cc(-c2ccnc(N3CCN(C)CC3)c2)cc2c1cnn2C(C)C
Summary of the method: as §1

givinostat = compound: CCN(CC)Cc1ccc2cc(COC(=O)Nc3ccc(C(=O)NO)cc3)ccc2c1 [givinostat]
Summary of the method: as §1

barasertib = compound: CCN(CCCOc1ccc2c(Nc3cc(CC(=O)Nc4cccc(F)c4)[nH]n3)ncnc2c1)CCOP(=O)(O)O [barasertib]
Summary of the method: as §1

Measured: log2 fold change

FNTB (UniProt P49356)
inactive: [1] 0.032 | [2] -0.058 | [3] 0 | [4] 0 | Nexturastat A -0.041 | vemurafenib 0.011 | [5] -0.052 | [6] 0.029 | givinostat -0.083 | barasertib -0.034

HADHB (UniProt P55084)
UniProt P55084, sequence (P55084 whole entry, looked up): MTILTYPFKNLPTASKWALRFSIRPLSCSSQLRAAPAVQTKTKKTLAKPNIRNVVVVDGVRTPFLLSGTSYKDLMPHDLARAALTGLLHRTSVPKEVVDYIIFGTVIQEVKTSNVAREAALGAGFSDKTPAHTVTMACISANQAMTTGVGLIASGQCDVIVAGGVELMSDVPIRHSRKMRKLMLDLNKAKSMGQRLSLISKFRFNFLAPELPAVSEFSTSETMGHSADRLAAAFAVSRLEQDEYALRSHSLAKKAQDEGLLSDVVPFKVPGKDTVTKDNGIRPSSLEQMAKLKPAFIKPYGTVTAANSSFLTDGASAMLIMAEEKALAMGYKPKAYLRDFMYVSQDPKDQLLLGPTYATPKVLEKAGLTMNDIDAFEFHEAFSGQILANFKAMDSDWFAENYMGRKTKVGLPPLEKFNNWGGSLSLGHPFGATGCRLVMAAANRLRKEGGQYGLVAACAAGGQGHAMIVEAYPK
inactive: [1] 0.19 | [2] -0.248 | [3] -0.002 | [4] -0.012 | Nexturastat A -0.085 | vemurafenib -0.047 | [5] -0.042 | [6] 0.113 | givinostat 0.064 | barasertib 0

HIST2H2BF isoform 2 (UniProt Q5QNW6)
active: Nexturastat A 0.78
inactive: [1] -0.094 | [2] -0.034 | [3] -0.202 | [4] -0.009 | vemurafenib -0.284 | [5] 0.529 | [6] 0.1 | givinostat 0.331 | barasertib -0.157

FANCI (UniProt Q9NVI1)
inactive: [1] 0.012 | [2] 0.018 | [3] 0.01 | [4] 0.046 | Nexturastat A -0.054 | vemurafenib 0.016 | [5] 0.087 | [6] 0.009 | givinostat 0.043 | barasertib 0.029

FEN1 (UniProt P39748)
UniProt P39748, sequence (P39748 whole entry, looked up): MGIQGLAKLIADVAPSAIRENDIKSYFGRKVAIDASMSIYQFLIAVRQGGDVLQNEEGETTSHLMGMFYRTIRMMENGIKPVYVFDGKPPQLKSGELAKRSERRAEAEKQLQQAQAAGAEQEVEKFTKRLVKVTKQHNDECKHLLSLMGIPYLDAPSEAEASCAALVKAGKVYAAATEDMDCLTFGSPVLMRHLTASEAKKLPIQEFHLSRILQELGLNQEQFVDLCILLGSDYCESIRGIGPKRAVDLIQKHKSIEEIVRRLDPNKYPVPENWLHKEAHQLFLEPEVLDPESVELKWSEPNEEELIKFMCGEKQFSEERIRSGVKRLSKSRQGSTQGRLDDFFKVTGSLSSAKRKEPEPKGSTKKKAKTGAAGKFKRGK
inactive: [1] 0.018 | [2] -0.08 | [3] 0.045 | [4] 0.057 | Nexturastat A -0.194 | vemurafenib 0.121 | [5] 0.022 | [6] -0.03 | givinostat 0.096 | barasertib 0.088

HECTD1 (UniProt Q9ULT8)
active: Nexturastat A 0.273
inactive: [1] 0.04 | [2] -0.068 | [3] 0.144 | [4] -0.023 | vemurafenib -0.04 | [5] 0.126 | [6] 0.054 | givinostat 0.038 | barasertib 0.048

GTF3C5 isoform 3 (UniProt Q9Y5Q8)
UniProt Q9Y5Q8, sequence (Q9Y5Q8 whole entry, looked up): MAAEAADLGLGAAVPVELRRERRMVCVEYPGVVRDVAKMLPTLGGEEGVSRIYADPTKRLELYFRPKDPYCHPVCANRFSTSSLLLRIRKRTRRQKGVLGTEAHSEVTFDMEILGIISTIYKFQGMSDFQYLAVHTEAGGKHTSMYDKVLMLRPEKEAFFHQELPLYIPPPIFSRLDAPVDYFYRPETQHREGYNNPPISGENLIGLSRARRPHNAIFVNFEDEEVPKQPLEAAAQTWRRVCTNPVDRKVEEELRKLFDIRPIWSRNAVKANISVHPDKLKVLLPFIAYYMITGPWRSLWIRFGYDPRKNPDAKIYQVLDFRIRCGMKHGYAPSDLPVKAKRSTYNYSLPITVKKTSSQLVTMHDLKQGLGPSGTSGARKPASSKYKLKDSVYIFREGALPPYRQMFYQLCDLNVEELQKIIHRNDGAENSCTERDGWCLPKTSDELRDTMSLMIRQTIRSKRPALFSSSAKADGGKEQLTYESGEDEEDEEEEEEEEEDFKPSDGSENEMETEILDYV
inactive: [1] 0.058 | [2] -0.022 | [3] 0.088 | [4] 0.007 | Nexturastat A 0.136 | vemurafenib 0.101 | [5] 0.056 | [6] 0.061 | givinostat 0.045 | barasertib 0.08

GTF2A2 (UniProt P52657)
UniProt P52657, sequence (P52657 whole entry, looked up): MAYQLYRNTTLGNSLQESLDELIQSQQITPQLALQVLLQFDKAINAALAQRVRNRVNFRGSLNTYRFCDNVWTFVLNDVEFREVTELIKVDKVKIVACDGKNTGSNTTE
inactive: [1] 0.009 | [2] -0.029 | [3] 0.052 | [4] 0.03 | Nexturastat A -0.091 | vemurafenib -0.083 | [5] -0.017 | [6] -0.053 | givinostat -0.044 | barasertib 0.007

IFRD2 isoform 2 (UniProt Q12894)
UniProt Q12894, sequence (Q12894 whole entry, looked up): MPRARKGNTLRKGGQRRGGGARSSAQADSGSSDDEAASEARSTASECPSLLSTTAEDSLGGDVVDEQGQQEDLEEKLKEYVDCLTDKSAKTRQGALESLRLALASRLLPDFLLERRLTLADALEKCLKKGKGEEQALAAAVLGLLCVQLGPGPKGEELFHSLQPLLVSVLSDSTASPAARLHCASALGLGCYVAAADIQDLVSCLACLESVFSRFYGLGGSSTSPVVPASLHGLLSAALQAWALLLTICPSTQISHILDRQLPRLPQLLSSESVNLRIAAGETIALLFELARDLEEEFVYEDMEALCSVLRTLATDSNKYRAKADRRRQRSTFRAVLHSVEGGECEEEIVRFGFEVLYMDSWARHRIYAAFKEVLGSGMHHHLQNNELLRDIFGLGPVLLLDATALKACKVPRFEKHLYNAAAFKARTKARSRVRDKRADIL
inactive: [1] 0.093 | [2] 0.035 | [3] -0.129 | [4] -0.13 | Nexturastat A 0.055 | vemurafenib -0.043 | [5] 0.062 | [6] -0.225 | givinostat -0.2 | barasertib -0.142

FHOD1 (UniProt Q9Y613)
UniProt Q9Y613, sequence (Q9Y613 whole entry, looked up): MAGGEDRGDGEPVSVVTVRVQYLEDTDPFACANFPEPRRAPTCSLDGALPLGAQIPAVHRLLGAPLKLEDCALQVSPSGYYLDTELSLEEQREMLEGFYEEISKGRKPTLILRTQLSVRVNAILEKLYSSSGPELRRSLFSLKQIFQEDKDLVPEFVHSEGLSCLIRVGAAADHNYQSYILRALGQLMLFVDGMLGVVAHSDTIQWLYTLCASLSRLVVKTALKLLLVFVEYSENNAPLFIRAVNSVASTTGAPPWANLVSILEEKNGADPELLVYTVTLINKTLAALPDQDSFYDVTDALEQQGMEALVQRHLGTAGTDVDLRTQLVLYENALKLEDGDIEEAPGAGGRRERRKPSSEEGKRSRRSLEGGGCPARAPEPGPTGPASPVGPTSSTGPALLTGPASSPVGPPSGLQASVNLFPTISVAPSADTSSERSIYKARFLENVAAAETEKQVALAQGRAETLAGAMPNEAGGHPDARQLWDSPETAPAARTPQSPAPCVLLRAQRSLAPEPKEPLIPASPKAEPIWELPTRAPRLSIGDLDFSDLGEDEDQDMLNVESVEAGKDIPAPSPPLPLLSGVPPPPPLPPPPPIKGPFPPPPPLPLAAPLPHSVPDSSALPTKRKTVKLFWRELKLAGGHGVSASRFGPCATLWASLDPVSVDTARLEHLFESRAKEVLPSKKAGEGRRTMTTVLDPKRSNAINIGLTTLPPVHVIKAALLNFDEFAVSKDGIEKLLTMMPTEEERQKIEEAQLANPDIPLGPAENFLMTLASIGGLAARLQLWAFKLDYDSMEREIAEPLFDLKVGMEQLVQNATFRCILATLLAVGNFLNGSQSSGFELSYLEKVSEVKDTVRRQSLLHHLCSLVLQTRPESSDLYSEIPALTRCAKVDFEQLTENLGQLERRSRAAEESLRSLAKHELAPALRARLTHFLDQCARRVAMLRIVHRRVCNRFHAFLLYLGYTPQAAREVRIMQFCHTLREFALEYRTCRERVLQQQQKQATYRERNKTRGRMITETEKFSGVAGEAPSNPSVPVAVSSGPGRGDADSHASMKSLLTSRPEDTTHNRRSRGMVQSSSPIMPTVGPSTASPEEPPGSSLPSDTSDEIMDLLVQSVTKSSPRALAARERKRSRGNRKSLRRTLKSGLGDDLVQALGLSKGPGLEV
inactive: [1] -0.288 | [2] 0.073 | [3] -0.063 | [4] -0.09 | Nexturastat A 0.365 | vemurafenib -0.002 | [5] -0.134 | [6] 0.132 | givinostat 0.024 | barasertib 0.044

GTF2A1 (UniProt P52655)
UniProt P52655, sequence (P52655 whole entry, looked up): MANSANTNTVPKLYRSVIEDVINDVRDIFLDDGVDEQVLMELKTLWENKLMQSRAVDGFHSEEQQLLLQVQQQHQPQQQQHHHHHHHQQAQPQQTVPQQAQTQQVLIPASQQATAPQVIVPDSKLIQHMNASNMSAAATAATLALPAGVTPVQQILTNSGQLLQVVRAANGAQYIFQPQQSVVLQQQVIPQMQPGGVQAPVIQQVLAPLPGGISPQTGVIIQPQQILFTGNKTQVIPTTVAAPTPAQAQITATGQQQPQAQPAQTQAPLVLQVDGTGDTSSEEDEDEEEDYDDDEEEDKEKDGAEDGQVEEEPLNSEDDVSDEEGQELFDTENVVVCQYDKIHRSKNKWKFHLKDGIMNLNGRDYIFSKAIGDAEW
inactive: [1] -0.086 | [2] -0.05 | [3] -0.023 | [4] -0.006 | Nexturastat A 0.077 | vemurafenib 0.005 | [5] -0.057 | [6] -0.011 | givinostat -0.01 | barasertib 0.021

HEATR3 (UniProt Q7Z4Q2)
UniProt Q7Z4Q2, sequence (Q7Z4Q2 whole entry, looked up): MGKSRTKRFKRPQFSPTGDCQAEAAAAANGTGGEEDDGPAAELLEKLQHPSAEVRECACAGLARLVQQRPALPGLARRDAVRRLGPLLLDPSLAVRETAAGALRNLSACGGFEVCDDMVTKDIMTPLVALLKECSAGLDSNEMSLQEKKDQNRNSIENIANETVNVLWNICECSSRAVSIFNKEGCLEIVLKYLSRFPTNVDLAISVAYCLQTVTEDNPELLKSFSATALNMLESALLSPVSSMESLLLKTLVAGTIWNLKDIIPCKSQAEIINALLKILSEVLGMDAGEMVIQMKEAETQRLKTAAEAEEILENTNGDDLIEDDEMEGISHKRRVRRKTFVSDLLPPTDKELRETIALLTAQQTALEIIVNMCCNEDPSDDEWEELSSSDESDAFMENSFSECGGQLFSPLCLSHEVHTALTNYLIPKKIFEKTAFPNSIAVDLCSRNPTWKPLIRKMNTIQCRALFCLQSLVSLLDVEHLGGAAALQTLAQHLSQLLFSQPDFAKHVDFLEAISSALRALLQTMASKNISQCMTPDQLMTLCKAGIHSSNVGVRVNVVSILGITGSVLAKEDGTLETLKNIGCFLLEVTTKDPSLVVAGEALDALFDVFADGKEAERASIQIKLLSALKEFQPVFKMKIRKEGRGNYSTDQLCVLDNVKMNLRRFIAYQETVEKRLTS
inactive: [1] 0.004 | [2] 0.116 | [3] 0.034 | [4] 0.047 | Nexturastat A 0.016 | vemurafenib 0.007 | [5] 0.082 | [6] -0.067 | givinostat 0.069 | barasertib 0.144

GATA1 (UniProt P15976)
inactive: [1] -0.05 | [2] 0.02 | [3] -0.085 | [4] -0.029 | Nexturastat A -0.104 | vemurafenib -0.06 | [5] -0.035 | [6] -0.003 | givinostat -0.047 | barasertib -0.034

HAT1 (UniProt O14929)
UniProt O14929, sequence (O14929 whole entry, looked up): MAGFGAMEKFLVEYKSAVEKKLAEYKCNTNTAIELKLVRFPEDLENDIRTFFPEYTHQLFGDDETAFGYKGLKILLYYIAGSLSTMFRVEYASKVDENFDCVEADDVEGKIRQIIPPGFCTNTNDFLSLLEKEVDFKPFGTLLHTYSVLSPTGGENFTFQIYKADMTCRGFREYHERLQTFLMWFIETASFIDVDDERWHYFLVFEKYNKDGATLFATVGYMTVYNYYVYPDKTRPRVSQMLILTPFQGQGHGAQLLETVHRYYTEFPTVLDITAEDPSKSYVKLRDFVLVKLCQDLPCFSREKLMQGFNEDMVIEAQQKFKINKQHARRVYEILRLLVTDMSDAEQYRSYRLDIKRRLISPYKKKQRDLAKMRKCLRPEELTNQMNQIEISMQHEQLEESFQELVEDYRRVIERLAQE
inactive: [1] 0.042 | [2] -0.037 | [3] 0.008 | [4] 0.095 | Nexturastat A -0.034 | vemurafenib 0.087 | [5] 0.013 | [6] 0.007 | givinostat 0.005 | barasertib 0.025

HMGB3 (UniProt O15347)
UniProt O15347, sequence (O15347 whole entry, looked up): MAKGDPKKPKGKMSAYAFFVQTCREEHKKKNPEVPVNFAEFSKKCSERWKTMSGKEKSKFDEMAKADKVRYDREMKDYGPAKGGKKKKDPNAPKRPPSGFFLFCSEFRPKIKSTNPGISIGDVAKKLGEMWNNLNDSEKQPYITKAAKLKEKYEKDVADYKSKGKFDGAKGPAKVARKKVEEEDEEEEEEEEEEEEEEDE
inactive: [1] -0.012 | [2] 0 | [3] 0.006 | [4] 0.011 | Nexturastat A -0.014 | vemurafenib -0.083 | [5] 0.011 | [6] 0.202 | givinostat -0.016 | barasertib -0.008
